# Assay results from PMC7862700, “An all-to-all approach to the identification of sequence-specific readers for epigenetic DNA modifications on cytosine”.
# Columns and labels:
# Test in all cases: DAPPL (digital affinity profiling via proximity ligation, sequencing); 10 mM Tris-HCl pH 7.5, 50 mM NaCl, 1 mM DTT, 4% glycerol, room temperature, 30 min; GST-TFs on glutathione beads, 16-mer random dsDNA library, 0.1% formaldehyde crosslink after washing; high values mean tight binding
# FLI1 = molecular target: T1, FLI1 (Homo sapiens, UniProt Q01543 1-452); details: protein: recombinant; tags: N-terminal GST; dsDNA, one strand shown
# T1 sequence: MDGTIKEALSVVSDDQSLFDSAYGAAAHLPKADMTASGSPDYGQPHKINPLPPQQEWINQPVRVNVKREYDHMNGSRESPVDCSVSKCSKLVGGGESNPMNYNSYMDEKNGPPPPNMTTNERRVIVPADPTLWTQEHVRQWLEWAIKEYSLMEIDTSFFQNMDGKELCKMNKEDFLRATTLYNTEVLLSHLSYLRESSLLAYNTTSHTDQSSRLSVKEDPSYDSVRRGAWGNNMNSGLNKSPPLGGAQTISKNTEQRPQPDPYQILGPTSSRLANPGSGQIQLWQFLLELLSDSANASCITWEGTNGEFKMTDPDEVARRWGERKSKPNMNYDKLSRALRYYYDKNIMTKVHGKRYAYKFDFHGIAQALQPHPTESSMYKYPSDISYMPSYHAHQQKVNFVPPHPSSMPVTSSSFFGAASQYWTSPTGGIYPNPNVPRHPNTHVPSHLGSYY
# Method in brief: (§1)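 In yeast, human transcription factors were expressed with a GST fusion, then pulled down on glutathione beads and given DNA barcodes. Pooled with a tag-only sample, they were exposed to 200 nmole of a 16-mer random double-stranded DNA library (Tris/NaCl/DTT/glycerol buffer, room temperature, 30 min), washed, crosslinked with 0.1% formaldehyde, proximity-ligated using BsaI/T4 ligase for 1 h at 37 °C, PCR-amplified and read on an Illumina NextSeq500. Each hexamer's frequency of reads for a factor, divided by the matching frequency for the tag-only sample, gives the binding signal.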
# ELK1 = molecular target: T2, ELK1 (Homo sapiens, UniProt P19419 1-428); details: protein: recombinant; tags: N-terminal GST; dsDNA, one strand shown
# T2 sequence: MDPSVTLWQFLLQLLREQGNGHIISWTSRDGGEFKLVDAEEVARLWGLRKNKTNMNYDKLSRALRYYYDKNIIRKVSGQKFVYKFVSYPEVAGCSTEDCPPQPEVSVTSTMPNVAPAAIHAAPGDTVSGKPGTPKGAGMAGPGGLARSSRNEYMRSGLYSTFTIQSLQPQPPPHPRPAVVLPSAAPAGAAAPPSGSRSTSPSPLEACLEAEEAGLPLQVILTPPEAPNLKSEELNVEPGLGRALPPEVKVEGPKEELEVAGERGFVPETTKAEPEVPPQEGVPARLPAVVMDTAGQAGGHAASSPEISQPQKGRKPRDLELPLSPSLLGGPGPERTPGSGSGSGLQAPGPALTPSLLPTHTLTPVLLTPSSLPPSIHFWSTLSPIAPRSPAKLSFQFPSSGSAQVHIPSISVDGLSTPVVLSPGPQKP
# Method in brief: as §1
# GABPA = molecular target: T3, GABPA (Homo sapiens, UniProt Q06546 1-454); details: protein: recombinant; tags: N-terminal GST; dsDNA, one strand shown
# T3 sequence: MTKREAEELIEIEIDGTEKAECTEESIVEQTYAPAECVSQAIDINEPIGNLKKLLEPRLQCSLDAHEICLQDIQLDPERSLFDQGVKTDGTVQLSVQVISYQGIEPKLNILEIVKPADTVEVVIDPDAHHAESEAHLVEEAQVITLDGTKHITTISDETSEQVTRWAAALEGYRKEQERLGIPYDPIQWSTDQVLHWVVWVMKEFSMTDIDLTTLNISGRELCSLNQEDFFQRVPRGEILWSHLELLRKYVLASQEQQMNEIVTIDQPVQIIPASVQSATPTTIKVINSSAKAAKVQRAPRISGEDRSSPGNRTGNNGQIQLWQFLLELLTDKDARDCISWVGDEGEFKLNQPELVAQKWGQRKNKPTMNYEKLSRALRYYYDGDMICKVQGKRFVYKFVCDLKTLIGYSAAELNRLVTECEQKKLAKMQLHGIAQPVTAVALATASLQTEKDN
# Method in brief: as §1
# ERG = molecular target: T4, ERG (Homo sapiens, UniProt P11308 1-479); details: protein: recombinant; tags: N-terminal GST; dsDNA, one strand shown
# T4 sequence: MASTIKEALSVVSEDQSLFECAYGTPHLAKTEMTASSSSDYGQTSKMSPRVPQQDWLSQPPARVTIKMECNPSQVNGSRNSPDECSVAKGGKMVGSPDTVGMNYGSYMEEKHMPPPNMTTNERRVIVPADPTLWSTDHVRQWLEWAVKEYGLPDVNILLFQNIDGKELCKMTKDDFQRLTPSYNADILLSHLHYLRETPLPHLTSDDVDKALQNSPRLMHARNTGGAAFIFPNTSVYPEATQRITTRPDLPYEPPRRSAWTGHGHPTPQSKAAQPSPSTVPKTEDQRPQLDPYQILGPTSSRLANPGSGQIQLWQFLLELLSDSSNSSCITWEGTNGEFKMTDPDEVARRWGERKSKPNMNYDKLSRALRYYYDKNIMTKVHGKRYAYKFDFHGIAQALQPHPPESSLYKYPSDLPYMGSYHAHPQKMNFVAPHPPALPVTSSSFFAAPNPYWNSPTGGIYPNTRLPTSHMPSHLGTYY
# Method in brief: as §1
# ELF1 = ELF1 (Homo sapiens, UniProt P32519 1-619); details: protein: recombinant; tags: N-terminal GST; dsDNA, one strand shown
# Method in brief: as §1
# EHF = molecular target: T5, EHF (Homo sapiens, UniProt Q9NZC4 1-300); details: protein: recombinant; tags: N-terminal GST; dsDNA, one strand shown
# T5 sequence: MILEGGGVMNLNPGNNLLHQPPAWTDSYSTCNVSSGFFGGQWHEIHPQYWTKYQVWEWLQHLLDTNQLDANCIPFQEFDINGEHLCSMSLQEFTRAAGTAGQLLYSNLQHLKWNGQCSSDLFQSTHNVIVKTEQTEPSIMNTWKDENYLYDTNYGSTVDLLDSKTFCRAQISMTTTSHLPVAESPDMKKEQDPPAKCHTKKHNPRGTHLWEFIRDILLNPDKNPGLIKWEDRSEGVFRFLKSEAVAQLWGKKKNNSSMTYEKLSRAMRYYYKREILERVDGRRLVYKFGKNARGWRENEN
# Method in brief: as §1
# SPI1 = SPI1 (Homo sapiens, UniProt P17947 1-270); details: protein: recombinant; tags: N-terminal GST; dsDNA, one strand shown
# Method in brief: as §1
# SPIB = SPIB (Homo sapiens, UniProt Q01892 1-262); details: protein: recombinant; tags: N-terminal GST; dsDNA, one strand shown
# Method in brief: as §1
# ELK3 = molecular target: T6, ELK3 (Homo sapiens, UniProt P41970 1-407); details: protein: recombinant; tags: N-terminal GST; dsDNA, one strand shown
# T6 sequence: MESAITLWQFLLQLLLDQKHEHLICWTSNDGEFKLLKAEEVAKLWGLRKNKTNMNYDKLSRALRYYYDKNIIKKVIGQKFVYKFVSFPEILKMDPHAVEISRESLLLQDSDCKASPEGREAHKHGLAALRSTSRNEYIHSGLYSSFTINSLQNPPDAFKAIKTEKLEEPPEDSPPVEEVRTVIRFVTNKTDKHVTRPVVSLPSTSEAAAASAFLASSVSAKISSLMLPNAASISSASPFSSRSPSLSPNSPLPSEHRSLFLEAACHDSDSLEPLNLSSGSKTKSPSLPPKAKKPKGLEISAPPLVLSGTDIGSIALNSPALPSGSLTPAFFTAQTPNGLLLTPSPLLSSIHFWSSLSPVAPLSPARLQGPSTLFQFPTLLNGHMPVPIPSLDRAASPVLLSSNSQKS
# Method in brief: as §1
# FEV = molecular target: T7, FEV (Homo sapiens, UniProt Q99581 1-238); details: protein: recombinant; tags: N-terminal GST; dsDNA, one strand shown
# T7 sequence: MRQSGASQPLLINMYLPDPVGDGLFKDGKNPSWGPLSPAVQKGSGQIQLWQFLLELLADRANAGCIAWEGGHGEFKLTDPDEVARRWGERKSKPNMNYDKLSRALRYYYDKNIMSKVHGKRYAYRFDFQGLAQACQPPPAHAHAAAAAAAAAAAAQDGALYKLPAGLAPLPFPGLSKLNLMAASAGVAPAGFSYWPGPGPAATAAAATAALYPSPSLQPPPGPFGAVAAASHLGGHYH
# Method in brief: as §1
# ETV5 = ETV5 (Homo sapiens, UniProt P41161 1-510); details: protein: recombinant; tags: N-terminal GST; dsDNA, one strand shown
# Method in brief: as §1
# HSF1 = HSF1 (Homo sapiens, UniProt Q00613 1-529); details: protein: recombinant; tags: N-terminal GST; chain copies: 3; dsDNA, one strand shown
# Method in brief: as §1
# SPIC = molecular target: T8, SPIC (Homo sapiens, UniProt Q8N5J4 1-248); details: protein: recombinant; tags: N-terminal GST; dsDNA, one strand shown
# T8 sequence: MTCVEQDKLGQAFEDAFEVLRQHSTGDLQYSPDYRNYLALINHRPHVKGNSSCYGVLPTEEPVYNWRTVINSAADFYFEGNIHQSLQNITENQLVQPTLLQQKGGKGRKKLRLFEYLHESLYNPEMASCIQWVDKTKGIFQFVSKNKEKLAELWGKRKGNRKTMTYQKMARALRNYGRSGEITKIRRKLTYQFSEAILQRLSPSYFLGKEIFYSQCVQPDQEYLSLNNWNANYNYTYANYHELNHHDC
# Method in brief: as §1
# ELF4 = ELF4 (Homo sapiens, UniProt Q99607 1-663); details: protein: recombinant; tags: N-terminal GST; dsDNA, one strand shown
# Method in brief: as §1
# ELK4 = molecular target: T9, ELK4 (Homo sapiens, UniProt P28324-2 1-405); details: protein: recombinant; tags: N-terminal GST; dsDNA, one strand shown
# T9 sequence: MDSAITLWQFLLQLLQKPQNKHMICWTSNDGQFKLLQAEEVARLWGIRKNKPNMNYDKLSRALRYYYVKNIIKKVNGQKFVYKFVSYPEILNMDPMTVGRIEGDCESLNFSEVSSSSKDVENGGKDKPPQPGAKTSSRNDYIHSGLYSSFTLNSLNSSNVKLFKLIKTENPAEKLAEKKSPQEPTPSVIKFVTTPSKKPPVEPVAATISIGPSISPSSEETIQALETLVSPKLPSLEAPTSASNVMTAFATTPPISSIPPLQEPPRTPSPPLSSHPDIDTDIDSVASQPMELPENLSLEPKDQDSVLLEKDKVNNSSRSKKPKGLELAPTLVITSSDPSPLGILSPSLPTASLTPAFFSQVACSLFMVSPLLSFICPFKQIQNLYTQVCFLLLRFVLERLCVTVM
# Method in brief: as §1
# ETV2 = molecular target: T10, ETV2 (Homo sapiens, UniProt O00321 1-342); details: protein: recombinant; tags: N-terminal GST; dsDNA, one strand shown
# T10 sequence: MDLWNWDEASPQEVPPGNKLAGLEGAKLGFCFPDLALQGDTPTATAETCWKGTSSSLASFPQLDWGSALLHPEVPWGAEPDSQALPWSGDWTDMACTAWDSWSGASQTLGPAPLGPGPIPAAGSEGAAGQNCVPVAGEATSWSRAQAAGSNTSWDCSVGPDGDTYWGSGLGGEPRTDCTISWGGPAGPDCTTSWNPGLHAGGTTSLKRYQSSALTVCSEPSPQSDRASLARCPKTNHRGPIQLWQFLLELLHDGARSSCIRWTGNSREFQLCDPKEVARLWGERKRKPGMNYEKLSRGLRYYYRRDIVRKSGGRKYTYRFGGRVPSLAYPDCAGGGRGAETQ
# Method in brief: as §1
# ELF3 = molecular target: T11, ELF3 (Homo sapiens, UniProt P78545 1-371); details: protein: recombinant; tags: N-terminal GST; dsDNA, one strand shown
# T11 sequence: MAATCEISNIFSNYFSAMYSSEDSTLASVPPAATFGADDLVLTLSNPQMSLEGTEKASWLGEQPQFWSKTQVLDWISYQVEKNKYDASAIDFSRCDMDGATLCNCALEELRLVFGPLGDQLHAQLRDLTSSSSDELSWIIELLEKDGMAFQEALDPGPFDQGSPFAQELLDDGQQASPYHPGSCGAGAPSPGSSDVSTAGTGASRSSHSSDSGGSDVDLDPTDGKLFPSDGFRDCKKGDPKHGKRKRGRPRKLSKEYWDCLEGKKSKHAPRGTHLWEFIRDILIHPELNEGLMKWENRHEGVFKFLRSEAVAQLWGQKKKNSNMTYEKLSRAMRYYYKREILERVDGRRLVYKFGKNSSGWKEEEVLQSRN
# Method in brief: as §1
# CRX = CRX (Homo sapiens, UniProt O43186 1-299); details: protein: recombinant; tags: N-terminal GST; dsDNA, one strand shown
# Method in brief: as §1
# ETV1 = ETV1 (Homo sapiens, UniProt P50549 1-477); details: protein: recombinant; tags: N-terminal GST; dsDNA, one strand shown
# Method in brief: as §1
# Chain of ETV5 (P41161 whole entry): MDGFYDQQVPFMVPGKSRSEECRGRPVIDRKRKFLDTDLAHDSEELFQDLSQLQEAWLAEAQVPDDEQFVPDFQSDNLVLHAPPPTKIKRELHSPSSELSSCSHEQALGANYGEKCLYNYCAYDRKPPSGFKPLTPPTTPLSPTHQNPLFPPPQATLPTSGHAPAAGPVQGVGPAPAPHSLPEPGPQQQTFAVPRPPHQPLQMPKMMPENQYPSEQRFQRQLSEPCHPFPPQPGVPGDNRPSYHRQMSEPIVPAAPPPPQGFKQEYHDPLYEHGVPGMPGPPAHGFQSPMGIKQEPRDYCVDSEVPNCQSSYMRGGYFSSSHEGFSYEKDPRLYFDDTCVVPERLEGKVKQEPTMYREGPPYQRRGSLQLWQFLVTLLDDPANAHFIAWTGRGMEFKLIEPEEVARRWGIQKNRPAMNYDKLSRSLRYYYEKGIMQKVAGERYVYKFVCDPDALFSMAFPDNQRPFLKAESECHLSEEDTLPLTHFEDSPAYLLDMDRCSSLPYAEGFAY
# Chain of ELF1 (P32519 whole entry): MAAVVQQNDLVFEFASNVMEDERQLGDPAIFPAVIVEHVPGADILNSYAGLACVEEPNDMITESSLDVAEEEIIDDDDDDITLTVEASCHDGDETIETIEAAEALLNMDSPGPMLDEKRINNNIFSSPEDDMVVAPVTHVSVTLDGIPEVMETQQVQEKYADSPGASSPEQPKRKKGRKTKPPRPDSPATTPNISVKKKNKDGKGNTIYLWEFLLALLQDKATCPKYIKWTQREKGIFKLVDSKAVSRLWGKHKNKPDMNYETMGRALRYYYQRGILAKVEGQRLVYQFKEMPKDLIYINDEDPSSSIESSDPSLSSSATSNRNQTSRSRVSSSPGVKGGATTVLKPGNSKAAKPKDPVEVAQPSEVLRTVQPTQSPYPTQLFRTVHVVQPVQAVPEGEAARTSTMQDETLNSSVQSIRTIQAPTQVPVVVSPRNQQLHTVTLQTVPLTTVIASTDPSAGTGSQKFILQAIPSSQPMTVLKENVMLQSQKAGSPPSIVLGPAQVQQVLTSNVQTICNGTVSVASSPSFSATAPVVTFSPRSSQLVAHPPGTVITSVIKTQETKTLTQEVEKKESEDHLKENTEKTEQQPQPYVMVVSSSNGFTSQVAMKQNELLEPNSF
# Chain of ELF4 (Q99607 whole entry): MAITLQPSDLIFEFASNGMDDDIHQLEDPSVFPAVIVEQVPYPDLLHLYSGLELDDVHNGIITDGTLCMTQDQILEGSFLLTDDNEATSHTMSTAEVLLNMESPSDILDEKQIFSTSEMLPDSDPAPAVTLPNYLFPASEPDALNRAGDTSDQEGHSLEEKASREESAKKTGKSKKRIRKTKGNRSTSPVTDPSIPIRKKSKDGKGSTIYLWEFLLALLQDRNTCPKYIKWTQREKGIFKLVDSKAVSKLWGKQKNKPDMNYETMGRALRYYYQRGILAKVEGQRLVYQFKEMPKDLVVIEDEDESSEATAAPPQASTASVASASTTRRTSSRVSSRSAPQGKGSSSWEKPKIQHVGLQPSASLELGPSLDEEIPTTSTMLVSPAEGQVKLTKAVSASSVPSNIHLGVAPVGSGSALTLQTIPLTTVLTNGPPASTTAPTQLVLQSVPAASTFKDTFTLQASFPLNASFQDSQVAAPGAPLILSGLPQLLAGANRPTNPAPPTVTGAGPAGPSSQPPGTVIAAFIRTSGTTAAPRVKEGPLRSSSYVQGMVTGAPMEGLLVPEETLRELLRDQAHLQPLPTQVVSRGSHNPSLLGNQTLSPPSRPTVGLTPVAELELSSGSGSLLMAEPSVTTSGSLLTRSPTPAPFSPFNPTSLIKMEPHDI
# Chain of CRX (O43186 whole entry): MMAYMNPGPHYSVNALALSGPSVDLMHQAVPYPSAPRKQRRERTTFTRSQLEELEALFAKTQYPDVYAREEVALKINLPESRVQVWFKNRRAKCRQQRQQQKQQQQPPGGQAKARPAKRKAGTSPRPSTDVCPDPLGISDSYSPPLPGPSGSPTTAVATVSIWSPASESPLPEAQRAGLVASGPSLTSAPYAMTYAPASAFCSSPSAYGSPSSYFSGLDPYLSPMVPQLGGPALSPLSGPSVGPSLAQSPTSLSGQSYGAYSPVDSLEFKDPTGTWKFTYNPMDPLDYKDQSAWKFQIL
# Chain of HSF1 (Q00613 whole entry): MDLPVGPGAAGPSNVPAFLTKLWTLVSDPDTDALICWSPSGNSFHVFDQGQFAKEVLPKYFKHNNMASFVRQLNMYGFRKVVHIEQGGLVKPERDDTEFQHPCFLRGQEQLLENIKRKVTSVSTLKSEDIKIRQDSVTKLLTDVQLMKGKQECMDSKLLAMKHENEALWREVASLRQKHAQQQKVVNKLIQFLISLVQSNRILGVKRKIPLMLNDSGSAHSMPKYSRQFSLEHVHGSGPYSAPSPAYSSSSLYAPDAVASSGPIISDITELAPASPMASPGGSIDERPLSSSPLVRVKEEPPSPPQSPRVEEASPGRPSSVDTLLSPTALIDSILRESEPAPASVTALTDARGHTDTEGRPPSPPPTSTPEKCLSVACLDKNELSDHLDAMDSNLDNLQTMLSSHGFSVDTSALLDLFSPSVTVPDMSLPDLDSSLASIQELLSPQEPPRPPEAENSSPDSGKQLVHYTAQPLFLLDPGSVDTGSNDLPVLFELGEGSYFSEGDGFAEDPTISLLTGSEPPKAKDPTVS
# Chain of SPIB (Q01892 whole entry): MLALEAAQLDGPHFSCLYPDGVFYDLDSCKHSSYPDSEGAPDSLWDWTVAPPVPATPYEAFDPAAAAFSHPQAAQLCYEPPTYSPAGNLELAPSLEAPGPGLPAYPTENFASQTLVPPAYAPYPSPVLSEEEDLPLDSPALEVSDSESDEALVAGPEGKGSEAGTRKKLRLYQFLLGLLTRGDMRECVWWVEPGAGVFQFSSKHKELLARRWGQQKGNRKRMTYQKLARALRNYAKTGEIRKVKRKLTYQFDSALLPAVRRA
# Chain of ETV1 (P50549 whole entry): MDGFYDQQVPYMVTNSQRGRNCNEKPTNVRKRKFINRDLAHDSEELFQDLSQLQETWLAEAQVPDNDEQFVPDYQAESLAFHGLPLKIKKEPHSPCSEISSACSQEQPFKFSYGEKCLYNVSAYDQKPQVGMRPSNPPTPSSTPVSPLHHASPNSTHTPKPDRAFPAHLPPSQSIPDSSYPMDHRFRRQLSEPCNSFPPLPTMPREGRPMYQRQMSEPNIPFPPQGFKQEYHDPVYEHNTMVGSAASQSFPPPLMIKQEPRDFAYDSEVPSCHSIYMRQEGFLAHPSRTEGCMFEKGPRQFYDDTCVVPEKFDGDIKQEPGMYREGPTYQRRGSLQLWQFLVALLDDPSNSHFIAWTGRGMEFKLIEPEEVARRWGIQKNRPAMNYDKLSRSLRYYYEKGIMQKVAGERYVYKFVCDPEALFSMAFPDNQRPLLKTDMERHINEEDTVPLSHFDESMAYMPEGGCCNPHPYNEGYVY
sequence,measurement,setting,value
AAGGAT,binding signal,FLI1,"1.14 fold enrichment (6-mer frequency, TF over GST control)"
same,binding signal,ELK1,"1.19 fold enrichment (6-mer frequency, TF over GST control)"
same,binding signal,GABPA,"1.12 fold enrichment (6-mer frequency, TF over GST control)"
same,binding signal,ERG,"1.17 fold enrichment (6-mer frequency, TF over GST control)"
same,binding signal,ELF1,"1.22 fold enrichment (6-mer frequency, TF over GST control)"
same,binding signal,EHF,"1.25 fold enrichment (6-mer frequency, TF over GST control)"
same,binding signal,SPI1,"1.12 fold enrichment (6-mer frequency, TF over GST control)"
same,binding signal,SPIB,"1.19 fold enrichment (6-mer frequency, TF over GST control)"
same,binding signal,ELK3,"1.13 fold enrichment (6-mer frequency, TF over GST control)"
same,binding signal,FEV,"1.1 fold enrichment (6-mer frequency, TF over GST control)"
same,binding signal,ETV5,"1.17 fold enrichment (6-mer frequency, TF over GST control)"
same,binding signal,HSF1,"1.5 fold enrichment (6-mer frequency, TF over GST control)"
same,binding signal,SPIC,"1.09 fold enrichment (6-mer frequency, TF over GST control)"
same,binding signal,ELF4,"1.13 fold enrichment (6-mer frequency, TF over GST control)"
same,binding signal,ELK4,"1.08 fold enrichment (6-mer frequency, TF over GST control)"
same,binding signal,ETV2,"1.24 fold enrichment (6-mer frequency, TF over GST control)"
same,binding signal,ELF3,"1.13 fold enrichment (6-mer frequency, TF over GST control)"
same,binding signal,CRX,"1.97 fold enrichment (6-mer frequency, TF over GST control)"
same,binding signal,ETV1,"1.12 fold enrichment (6-mer frequency, TF over GST control)"
